The target in assay [1] is Estrogen receptor (Homo sapiens) (UniProt P03372). Briefly: OT_ER_ERaERa_1440: Odyssey Thera (OT) 24-hour HEK293T Protein-Complementation Assay for Estrogen Receptor-alpha/-alpha Homodimer (AID 2283349).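 Note: hits raise fluorescence above DMSO for agonists and antagonists alike.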 In short, it runs like this: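 Readout is the rise in mean fluorescence from reporter fragment complementation when ERα LBD (aa 310-547) units dimerize in HEK293T cells. Measured 24 h after dosing and analysed as increase over DMSO control.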
Estrogen receptor (Homo sapiens), sequence (P03372 whole entry, looked up, the tested form may be a part): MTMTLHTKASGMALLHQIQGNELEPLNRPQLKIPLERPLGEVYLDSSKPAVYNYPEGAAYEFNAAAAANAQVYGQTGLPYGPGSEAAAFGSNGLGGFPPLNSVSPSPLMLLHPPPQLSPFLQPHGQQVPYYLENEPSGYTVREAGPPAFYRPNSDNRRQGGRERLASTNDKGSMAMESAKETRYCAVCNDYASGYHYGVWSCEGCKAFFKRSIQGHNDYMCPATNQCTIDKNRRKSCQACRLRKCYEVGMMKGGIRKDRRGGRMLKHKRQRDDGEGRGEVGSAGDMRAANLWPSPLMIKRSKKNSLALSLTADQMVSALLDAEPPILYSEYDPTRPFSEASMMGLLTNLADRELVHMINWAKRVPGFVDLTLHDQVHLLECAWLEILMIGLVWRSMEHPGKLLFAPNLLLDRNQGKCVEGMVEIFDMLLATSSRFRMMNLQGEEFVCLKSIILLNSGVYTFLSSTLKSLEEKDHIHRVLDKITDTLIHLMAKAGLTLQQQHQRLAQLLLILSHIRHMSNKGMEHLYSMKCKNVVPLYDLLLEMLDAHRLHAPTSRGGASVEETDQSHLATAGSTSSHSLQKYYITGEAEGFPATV

Assay [2] shares this target. Briefly: OT_ER_ERaERa_0480: Odyssey Thera (OT) 8-hour HEK293T Protein-Complementation Assay for Estrogen Receptor-alpha/-alpha Homodimer (AID 2283351).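 Note: rise in fluorescence from reassembled reporter fragments on ERα LBD homodimer in nucleus or whole cell.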 The essentials:
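Binding reporter in which dimerisation of ERα LBD (aa 310-547) fusions reconstitutes a fluorescent reporter in HEK293T cells. Compounds incubated 8 h; mean fluorescence intensity increase versus DMSO scored.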

Assay [3] concerns the target Estrogen receptor (Homo sapiens) + Estrogen receptor beta (Homo sapiens) (UniProt P03372+Q92731). Put plainly: OT_ER_ERaERb_1440: Odyssey Thera (OT) 24-hour HEK293T Protein-Complementation Assay for Estrogen Receptor-alpha/-beta Homodimer (AID 2283356).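 Note: heteromer of ER alpha and ER beta binding domains; hits raise reporter fluorescence and both agonists and antagonists give an increase.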 The essentials:
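Stable HEK293T PCA line, ERα LBD 310-547 + ERβ LBD 263-489 fused to reporter fragments; 24 h treatment; fluorescence read by laser scanning cytometry; positive fitting direction relative to DMSO.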

In assay [4] the target is Androgen Receptor/SRC-1 Co-activator, AR (gene 367) (UniProt P10275). Put plainly: OT_AR_ARSRC1_0960: Odyssey Thera (OT) 16-hour HEK293T Protein-Complementation Assay for Androgen Receptor/SRC-1 Co-activator (AID 2283353).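 Note: actives raise the signal above DMSO so potency reflects increased AR and SRC-1 complex.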 The essentials: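 Interaction of AR with SRC-1 was followed by YFP fragment complementation in HEK293T cells after 16 h of dosing. Gain of nuclear-over-cytoplasmic 488 nm fluorescence against DMSO controls defined activity.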
Androgen Receptor/SRC-1 Co-activator, AR (gene 367), sequence (P10275 whole entry, looked up, the tested form may be a part): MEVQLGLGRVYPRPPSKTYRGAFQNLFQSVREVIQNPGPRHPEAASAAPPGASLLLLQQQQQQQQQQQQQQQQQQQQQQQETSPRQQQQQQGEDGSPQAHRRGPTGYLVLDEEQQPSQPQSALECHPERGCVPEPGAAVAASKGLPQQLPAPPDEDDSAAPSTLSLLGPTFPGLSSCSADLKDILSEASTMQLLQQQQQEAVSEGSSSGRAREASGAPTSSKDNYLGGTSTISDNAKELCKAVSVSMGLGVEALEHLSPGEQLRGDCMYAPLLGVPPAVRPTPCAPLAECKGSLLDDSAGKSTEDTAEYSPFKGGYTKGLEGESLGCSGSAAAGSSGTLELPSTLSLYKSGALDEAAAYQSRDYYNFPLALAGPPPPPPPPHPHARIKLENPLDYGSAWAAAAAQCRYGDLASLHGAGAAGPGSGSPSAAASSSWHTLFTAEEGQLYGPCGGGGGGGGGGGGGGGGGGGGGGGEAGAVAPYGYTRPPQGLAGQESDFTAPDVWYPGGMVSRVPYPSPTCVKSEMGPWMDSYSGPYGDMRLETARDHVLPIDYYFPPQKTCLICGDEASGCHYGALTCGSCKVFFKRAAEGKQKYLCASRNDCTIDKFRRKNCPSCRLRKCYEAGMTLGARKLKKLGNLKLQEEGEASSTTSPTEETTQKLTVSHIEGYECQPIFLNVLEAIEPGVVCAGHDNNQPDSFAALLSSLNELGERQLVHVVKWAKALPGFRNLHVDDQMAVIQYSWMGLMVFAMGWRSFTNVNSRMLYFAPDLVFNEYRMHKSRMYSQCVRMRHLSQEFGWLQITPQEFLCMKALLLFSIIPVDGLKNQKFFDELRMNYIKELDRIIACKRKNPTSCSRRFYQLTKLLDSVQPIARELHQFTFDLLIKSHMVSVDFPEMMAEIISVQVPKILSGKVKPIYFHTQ

Assay [5] has the same target. Briefly: OT_AR_ARSRC1_0480: Odyssey Thera (OT) 8-hour HEK293T Protein-Complementation Assay for Androgen Receptor/SRC-1 Co-activator (AID 2283354).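 Note: hits raise the complementation signal above DMSO so AC50 marks enhancers.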 In short, it runs like this: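 HEK293T cells stably expressing AR and SRC-1 fused to split Venus YFP fragments via (Gly4Ser)2 linkers were read 8 h after compound dosing. Complementation was imaged at 488 and 635nm, and nuclear/cytoplasmic fluorescence ratio (488nm) was taken over ≥400 cells; gain-of-signal versus DMSO.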

The target of assay [6] is Estrogen receptor beta (Homo sapiens) (UniProt Q92731). Briefly: OT_ER_ERbERb_0480: Odyssey Thera (OT) 8-hour HEK293T Protein-Complementation Assay for Estrogen Receptor-beta/-beta Homodimer (AID 2283357).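 Note: active means signal gain over DMSO baseline.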 The essentials:
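Readout: increase in mean fluorescence intensity (nucleus for agonists; nucleus plus cytoplasm for antagonists) relative to DMSO, from a reporter-fragment complementation of human ER-beta LBD homodimer in HEK293T cells dosed 8 hours.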

The target of assay [7] is human Peroxisome Proliferator-activated Receptor alpha (PPARa), PPARA (gene 5465) (UniProt Q07869). Put plainly: NVS_NR_hPPARa: NovaScreen (NVS) Nuclear Receptor Binding Assay for human Peroxisome Proliferator-activated Receptor alpha (PPARa) (AID 2283359).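 Note: activity means loss of TR-FRET signal versus DMSO baseline.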 In short, it runs like this: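 Cell-free binding assay with extracted human protein, read by TR-FRET 1 h after chemical dosing. Loss of signal relative to DMSO baseline indicates binding. Primary screen used duplicate single concentration (25 uM); actives followed up in concentration series.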

The target of assay [8] is Estrogen receptor (Homo sapiens) (UniProt P03372). Put plainly: NVS_NR_hER: NovaScreen (NVS) Nuclear Receptor Binding Assay for human Estrogen Receptor (ER) (AID 2283348). The essentials: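 Cell-free radioligand binding with protein extracted from MCF7 cells; scintillation counting 18 hours after dosing. Loss of signal versus DMSO baseline read as displacement; primary single-concentration screen at 25 uM in duplicate, actives retested in concentration series.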

Assay [9] addresses Bile acid receptor (Homo sapiens) (UniProt Q96RI1). Briefly: NVS_NR_hFXR_Antagonist: NovaScreen (NVS) Nuclear Receptor Binding Assay for human Farnesoid X Receptor Antagonism (FXR) (AID 2283350). The essentials: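 Cell-free TR-FRET ligand-binding read-out on human FXR (NR1H4) in antagonist mode, measured 1 h after dosing. Primary screen in duplicate at 25 uM, actives retested in concentration series; signal loss scored versus DMSO.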

Assay [10] has as its target PGR (gene 5241) (UniProt P06401). Put plainly: NVS_NR_hPR: NovaScreen (NVS) Nuclear Receptor Binding Assay for human Progestron Receptor (PR) (AID 2283360).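 Note: active means loss of bound radioligand signal versus DMSO baseline.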 The essentials: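 T47D-derived receptor preparation, cell-free, with tritiated or iodinated radioligand displacement measured by scintillation 18 h post-dosing. Single 25 uM duplicate screen, then concentration series; signal loss relative to DMSO.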

For assay [11], the target named is Retinoic acid receptor alpha (Homo sapiens) (UniProt P10276). Put plainly: NVS_NR_hRARa_Agonist: NovaScreen (NVS) Nuclear Receptor Binding Assay for human Retinoic Acid Alpha Receptor Agonism (RAR) (AID 2283361). The essentials: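 Cell-free TR-FRET binding read-out with extracted human RARα protein, read 2 h after compound addition. Gain of signal scored against DMSO baseline. Primary screen at a single 25 uM in duplicate; actives then retested in concentration series.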
Retinoic acid receptor alpha (Homo sapiens), sequence (P10276 whole entry, looked up): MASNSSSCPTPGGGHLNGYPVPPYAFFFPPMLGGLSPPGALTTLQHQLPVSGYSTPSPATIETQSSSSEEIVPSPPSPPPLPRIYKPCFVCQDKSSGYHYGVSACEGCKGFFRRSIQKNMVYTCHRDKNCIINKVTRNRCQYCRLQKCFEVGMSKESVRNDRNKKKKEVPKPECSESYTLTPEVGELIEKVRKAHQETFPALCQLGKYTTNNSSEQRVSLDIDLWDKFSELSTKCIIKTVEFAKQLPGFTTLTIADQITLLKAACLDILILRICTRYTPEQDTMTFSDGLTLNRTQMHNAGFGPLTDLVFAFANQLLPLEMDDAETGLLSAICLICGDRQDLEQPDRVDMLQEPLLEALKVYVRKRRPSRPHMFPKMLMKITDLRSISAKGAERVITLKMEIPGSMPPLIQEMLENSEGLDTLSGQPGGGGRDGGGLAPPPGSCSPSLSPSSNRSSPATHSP

In assay [12] the test system is guinea pig Dopamine Transporter (DAT), gene 100714898. Put plainly: NVS_TR_gDAT: NovaScreen (NVS) Transporter Assay for guinea pig Dopamine Transporter (DAT) (AID 2283369).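 Note: active compounds lower bound radioligand signal relative to DMSO.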 In short, it runs like this:
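Scintillation counts of filter-retained radioligand report binding to guinea pig striatal membranes after 2 h. Activity scored as signal loss relative to DMSO, first at 25 uM in duplicate, then in concentration series to 50 uM.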

Assay [13] addresses guinea pig Sigma Receptor, Non-selective Binding, SIGMAR1 (gene 100135589) (UniProt Q60492). Put plainly: NVS_OR_gSIGMA_NonSelective: NovaScreen (NVS) Nuclear Receptor Binding Assay for guinea pig Sigma Receptor, Non-selective Binding (AID 2283367). In short, it runs like this:
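Guinea pig brain membranes, cell-free radioligand binding; read 1 h after dosing by filter-based scintillation counting. Loss of signal vs DMSO baseline taken as displacement. Primary screen single concentration 25 uM in duplicate; actives retested in concentration series.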

Assay [14] has as its target rat Mineralocorticoid Receptor (MR), Nr3c2 (gene 25672) (UniProt P22199). Put plainly: NVS_NR_rMR: NovaScreen (NVS) Nuclear Receptor Binding Assay for rat Mineralocorticoid Receptor (MR) (AID 2283355). In short, it runs like this:
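Cell-free radioligand binding to MR in adrenalectomized rat brain supernatant, scintillation counted 24 h after dosing. Loss of signal versus DMSO baseline marks displacement. Primary screen in duplicate at 25 uM; actives retested as concentration series.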

In assay [15] the target is Retinoic acid receptor alpha (Homo sapiens) (UniProt P10276). Briefly: NVS_NR_hRAR_Antagonist: NovaScreen (NVS) Nuclear Receptor Binding Assay for human Retinoic Acid Alpha Receptor Antagonism (RAR) (AID 2283358). In short, it runs like this: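 Cell-free TR-FRET binding assay on extracted receptor protein, run in antagonist mode; signal read 2 hours after chemical dosing. Loss of signal was fitted relative to DMSO baseline. Screened at 25 uM in duplicate, actives followed up in concentration series.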

The target in assay [16] is human Thyroid Receptor Alpha (TRa), THRA (gene 7067) (UniProt P10827). Put plainly: NVS_NR_hTRa_Antagonist: NovaScreen (NVS) Nuclear Receptor Binding Assay for human Thyroid Receptor Alpha Antagonism (TRa) (AID 2283362). The essentials: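 Extracted protein, cell-free; 1 h incubation after dosing; AlphaLISA chemiluminescence binding readout. DMSO = baseline/neg ctrl; signal loss = activity. Primary: duplicate, 25 uM; secondary: conc. series on actives.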

Assay [17] addresses rat Androgen Receptor (AR), Ar (gene 24208) (UniProt P15207). Briefly: NVS_NR_rAR: NovaScreen (NVS) Nuclear Receptor Binding Assay for rat Androgen Receptor (AR) (AID 2283366). In short, it runs like this:
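Cell-free radioligand binding on extracts of prostate from testosterone-pretreated rats, read by filter-based scintillation counting 18 h after dosing. Loss of bound signal fitted positively versus DMSO; primary screen in duplicate at 25 uM, actives followed up in concentration series.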

Consider 41 compounds from PubChem BioAssay (EPA / NIEHS).

SMILES strings stand for the structures. Records with an inconclusive call do not appear. Calls of active or inactive are those of the source. Rule for the calls: active = hit-call score of the fitted dose curve at least 0.9, where 1 is the maximum; inconclusive = response in the unintended direction; inactive = score below 0.9.

guinea pig Sigma Receptor, Non-selective Binding, SIGMAR1 (gene 100135589), sequence (Q60492 whole entry, looked up): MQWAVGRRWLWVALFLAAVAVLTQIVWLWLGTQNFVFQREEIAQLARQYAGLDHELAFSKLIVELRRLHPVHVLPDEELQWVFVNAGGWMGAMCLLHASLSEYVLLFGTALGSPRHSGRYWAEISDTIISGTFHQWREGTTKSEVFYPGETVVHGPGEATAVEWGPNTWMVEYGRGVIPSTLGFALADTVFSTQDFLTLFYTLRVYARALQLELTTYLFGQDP
Estrogen receptor (Homo sapiens) + Estrogen receptor beta (Homo sapiens), sequence (P03372 whole entry, looked up, the tested form may be a part): as the sequence (P03372 whole entry, looked up, the tested form may be a part) above
Estrogen receptor (Homo sapiens) + Estrogen receptor beta (Homo sapiens), sequence (Q92731 whole entry, looked up, the tested form may be a part): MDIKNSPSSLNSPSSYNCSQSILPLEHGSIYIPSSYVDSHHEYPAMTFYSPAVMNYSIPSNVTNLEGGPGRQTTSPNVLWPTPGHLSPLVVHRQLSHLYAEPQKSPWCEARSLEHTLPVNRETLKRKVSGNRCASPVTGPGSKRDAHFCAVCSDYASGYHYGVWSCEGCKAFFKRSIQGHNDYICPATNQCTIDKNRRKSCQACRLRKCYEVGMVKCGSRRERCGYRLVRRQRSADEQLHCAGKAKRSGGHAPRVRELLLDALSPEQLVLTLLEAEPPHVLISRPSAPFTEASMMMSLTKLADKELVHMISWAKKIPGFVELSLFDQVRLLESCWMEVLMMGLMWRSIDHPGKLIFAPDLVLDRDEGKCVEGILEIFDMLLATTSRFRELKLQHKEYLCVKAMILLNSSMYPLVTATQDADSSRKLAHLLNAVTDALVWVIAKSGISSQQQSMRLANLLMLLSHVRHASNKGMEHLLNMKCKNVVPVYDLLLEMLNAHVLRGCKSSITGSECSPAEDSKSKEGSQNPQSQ
Estrogen receptor beta (Homo sapiens), sequence (Q92731 whole entry, looked up, the tested form may be a part): as above
PGR (gene 5241), sequence (P06401 whole entry, looked up): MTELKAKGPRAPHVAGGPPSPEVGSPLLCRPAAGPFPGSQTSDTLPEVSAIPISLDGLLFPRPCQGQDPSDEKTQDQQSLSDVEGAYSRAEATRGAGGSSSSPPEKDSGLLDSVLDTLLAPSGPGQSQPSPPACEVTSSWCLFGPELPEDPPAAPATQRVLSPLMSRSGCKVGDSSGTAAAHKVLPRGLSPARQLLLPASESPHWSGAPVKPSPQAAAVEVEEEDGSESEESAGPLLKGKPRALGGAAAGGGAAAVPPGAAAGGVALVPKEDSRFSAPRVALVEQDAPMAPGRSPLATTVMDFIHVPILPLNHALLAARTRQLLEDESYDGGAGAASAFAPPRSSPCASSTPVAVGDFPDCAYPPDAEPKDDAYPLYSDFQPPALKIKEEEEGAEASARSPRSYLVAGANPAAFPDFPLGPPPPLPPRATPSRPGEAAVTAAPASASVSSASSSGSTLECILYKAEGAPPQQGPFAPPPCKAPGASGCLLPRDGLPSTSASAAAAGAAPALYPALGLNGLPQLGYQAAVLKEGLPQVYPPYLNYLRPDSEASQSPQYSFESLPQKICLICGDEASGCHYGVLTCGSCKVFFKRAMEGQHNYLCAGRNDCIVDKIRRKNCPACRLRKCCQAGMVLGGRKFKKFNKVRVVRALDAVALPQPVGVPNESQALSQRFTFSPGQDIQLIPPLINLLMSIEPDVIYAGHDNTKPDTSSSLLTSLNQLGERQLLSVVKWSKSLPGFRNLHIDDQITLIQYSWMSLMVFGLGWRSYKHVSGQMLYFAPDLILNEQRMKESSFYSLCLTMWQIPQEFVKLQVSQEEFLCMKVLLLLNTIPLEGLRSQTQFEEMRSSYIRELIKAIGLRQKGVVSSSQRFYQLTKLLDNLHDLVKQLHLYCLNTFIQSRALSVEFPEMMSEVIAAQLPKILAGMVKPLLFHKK
rat Mineralocorticoid Receptor (MR), Nr3c2 (gene 25672), sequence (P22199 whole entry, looked up): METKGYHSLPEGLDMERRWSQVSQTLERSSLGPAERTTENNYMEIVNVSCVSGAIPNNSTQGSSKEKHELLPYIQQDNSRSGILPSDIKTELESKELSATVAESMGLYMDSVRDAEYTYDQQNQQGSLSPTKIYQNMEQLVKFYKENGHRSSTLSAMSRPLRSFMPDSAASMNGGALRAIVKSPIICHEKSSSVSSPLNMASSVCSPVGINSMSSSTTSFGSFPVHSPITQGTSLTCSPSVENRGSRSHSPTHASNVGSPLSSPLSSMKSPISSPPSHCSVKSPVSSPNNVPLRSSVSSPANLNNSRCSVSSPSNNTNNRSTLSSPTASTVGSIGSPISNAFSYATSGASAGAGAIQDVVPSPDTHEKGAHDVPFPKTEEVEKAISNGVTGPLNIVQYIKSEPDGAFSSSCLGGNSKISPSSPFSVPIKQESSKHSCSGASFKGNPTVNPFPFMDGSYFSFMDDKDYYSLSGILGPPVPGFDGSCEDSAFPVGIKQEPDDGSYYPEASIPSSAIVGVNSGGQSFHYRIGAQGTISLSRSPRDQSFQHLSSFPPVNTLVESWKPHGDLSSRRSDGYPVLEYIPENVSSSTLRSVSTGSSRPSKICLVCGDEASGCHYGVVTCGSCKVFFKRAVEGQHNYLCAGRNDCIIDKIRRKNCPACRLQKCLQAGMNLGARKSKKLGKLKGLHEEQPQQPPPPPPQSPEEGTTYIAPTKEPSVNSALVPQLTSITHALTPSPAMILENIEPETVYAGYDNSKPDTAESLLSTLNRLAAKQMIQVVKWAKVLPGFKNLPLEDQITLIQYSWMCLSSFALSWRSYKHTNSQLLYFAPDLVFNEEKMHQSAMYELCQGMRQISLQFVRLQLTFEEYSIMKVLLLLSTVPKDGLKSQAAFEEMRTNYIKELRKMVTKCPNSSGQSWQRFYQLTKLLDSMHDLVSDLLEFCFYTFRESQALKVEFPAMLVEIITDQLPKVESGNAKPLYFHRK

As to `CCN(CCO)CCO`, the result in assay [1], in assay [2] and in assay [3] was inactive.

Broadly, the AC50 is the concentration at which the activity in the assay is half-maximal. Turning to `O=C(NC(=O)c1c(F)cccc1F)Nc1cc(Cl)c(OC(F)(F)C(F)C(F)(F)F)cc1Cl` (stereo unspecified), the result in assay [1], in assay [2], in assay [4], in assay [5] and in [6] was inactive. Further, the AC50 in assay [3] was 50.2 µM (active).

On to `N#CCC#N`, for which the outcome in assay [1], in assay [2], in assay [4], in assay [5], in assay [3] and in assay [6] was inactive. In addition, the compound was called inactive in assay [7].

As to `N#Cc1cccnc1`, the compound was classed as inactive in [1], in assay [2], in assay [6] and in [7].

For the compound `C=CC(=O)OCC(COC(=O)C=C)(COC(=O)C=C)COC(=O)C=C`, the compound was classed as inactive in assay [8].

Regarding `O=C(O)COc1ccc(Cl)cc1`, the result in assay [1], in assay [2] and in assay [3] was inactive.

As for `CNC(=O)O/N=C/C(C)(C)S(C)(=O)=O`, the outcome in assay [1], in [2], in assay [4], in assay [3] and in assay [6] was inactive.

`O=C(O)C1(c2ccc3c(c2)OC[C@H](Cc2ccc(-c4ccccc4)cc2)[C@H]3O)CCCC1`: the result in [9], in assay [10] and in [11] was inactive.

With `CCCSP(=S)(OCC)Oc1ccc(SC)cc1` (stereo unspecified), the outcome in assay [1], in assay [2] and in assay [6] was inactive. The AC50 in assay [3] was 24.1 µM (active).

On to `O=C(NC(=O)c1c(F)cccc1F)Nc1ccc(Cl)cc1`, for which the result in assay [1], in assay [2] and in assay [3] was inactive.

As to `O=C(Cl)OCCOCCOC(=O)Cl`, the result in assay [8] was inactive.

`Oc1ccc(Cc2ccc(O)cc2)cc1`: the compound was classed as inactive in [8]. In addition, the AC50 in [12] is 10.1 µM (active).

Consider `C=CC(Cl)CCl` (stereo unspecified), for which the call in assay [4], in assay [5] and in assay [6] was inactive.

On to `OC(c1ccc(Cl)cc1)(c1ccc(Cl)cc1)c1cccnc1`, for which the compound was classed as inactive in assay [8].

In the case of `CC(C)N(C(=O)CCl)c1ccccc1`, the compound was called inactive in assay [8], in assay [1], in assay [2], in assay [5], in assay [3] and in assay [6]. The AC50 in assay [4] is 45.7 µM (active); in [12] it was 11.8 µM (active).

Regarding `O=C(NC(=O)c1c(F)cccc1F)Nc1cc(Cl)c(Oc2ncc(C(F)(F)F)cc2Cl)c(Cl)c1`, the call in [8] was inactive.

Consider `O=[N+]([O-])c1ccc(Nc2ccccc2)cc1`, for which, in assay [8], the outcome was inactive. Also, the AC50 in [10] was 37.6 µM (active); in assay [12], 4.24 µM (active).

As for `O=[N+]([O-])c1c2ccccc2cc2ccccc12`, the call in assay [8] was inactive.

Consider `c1csc(-c2ccc(-c3cccs3)s2)c1`, for which, in [8], the result was inactive.

Consider `C=CCN=C=S`, for which the compound was classed as inactive in assay [1] and in [2].

Take `CCCCC(CC)C(=O)Cl` (stereo unspecified): the compound was classed as inactive in [8].

Take `O=S(=O)(Oc1ccc(Cl)cc1)c1ccc(Cl)cc1`: the outcome in assay [8] was inactive.

As for `Cc1cc(Cl)ccc1OC(C)C(=O)O` (stereo unspecified), the result in [1], in assay [2], in [3] and in [6] was inactive.

As to `O=CCCl`, the outcome in [1], in assay [2], in [3] and in assay [6] was inactive.

Consider `CCOc1ccc(N)cc1`, for which the outcome in [1], in assay [2], in [3] and in [6] was inactive.

Regarding `CCCCCCCCCCCCBr`, the call in assay [8] was inactive.

For the compound `O=C(Nc1ccc(Br)cc1)c1cc(Br)cc(Br)c1O`, the compound was called inactive in [8].

For `CCCCCCCCCCCCN(C)C`, the compound was called inactive in assay [1] and in assay [2]. Also, the AC50 in assay [3] is 73.9 µM (active); in assay [6], 76.5 µM (active); in assay [13] it was 1.51 µM (active).

Regarding `O=S1OC[C@@H]2[C@H](CO1)[C@]1(Cl)C(Cl)=C(Cl)[C@@]2(Cl)C1(Cl)Cl` (stereo partly specified), the compound was classed as inactive in assay [8], in assay [1], in [2], in assay [4] and in [5].

In the case of `Cc1cc(Cl)ccc1OCCCC(=O)O`, the compound was classed as inactive in assay [5].

On to `O=C(N[C@H]1CN2CCC1CC2)c1ccc2c(c1)OCCO2`, for which the compound was called inactive in assay [5] and in assay [11].

For the compound `Clc1cccc(Cl)c1`, in assay [14], the compound was classed as inactive.

For the compound `CC(C=O)Cc1ccc2c(c1)OCO2` (stereo unspecified), in [14], the result was inactive.

As to `N#CCCC(Br)(C#N)CBr` (stereo unspecified), the AC50 in assay [3] is 11.8 µM (active).

On to `CCCCCCCCCCCCc1cccc(S(=O)(=O)O)c1`, for which the concentration at half-maximal activity (AC50) in assay [15] is 22.5 µM (active).

As to `Clc1cccc(Cl)c1Cl`, the call in assay [15] was inactive.

For the compound `CCOc1cc(C=O)ccc1O`, the compound was classed as inactive in assay [16].

On to `Nc1ncn[nH]1`, for which, in assay [16], the result was inactive.

For `O=C1C=CC(=O)c2ccccc21`, in assay [17], the result was inactive.

With `CCCCCCCCCCBr`, the AC50 in assay [13] is 0.87 µM (active).

`CCOC(=O)CCN(SN(C)C(=O)Oc1cccc2c1OC(C)(C)C2)C(C)C`: the AC50 in assay [13] is 15.8 µM (active).
